Only some compounds are listed: those with a hit (about 1% of all), similar ones and a draw of the others.
GC-B act: human GC-B receptor activators, primary screen, HEK293 GC-B cells, cGMP TR-FRET, EC30 CNP; Atrial natriuretic peptide receptor 2 (Homo sapiens), P20594; 0% at EC30 CNP, 100% saturating CNP; activation, % at 10 µM; 0.11% of 370,000 active;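 active means activation at 10 µM reaching about 35% in either raw or pattern-adjusted values, limit read from the data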
H9c2 TAG inh: inhibitors of triacylglycerol accumulation, primary screen, cell-based, uHTS, fluorescence, H9c2; 0.66% of 230,000 active; inhibition, % at 12.5 µM; H9c2 cells, Nile Red lipid (TAG) fluorescence; cells loaded with 200 µM oleic acid;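 active means pattern-corrected inhibition of lipid staining of at least 50% with the nuclear-stain viability signal not falling by more than 50%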;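 further: 0% = DMSO wells and 100% = triacsin C control wells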
A1 inh: caspase 3/7 activation in MEF A1-2A-BIM cells, primary screen, A1 inhibitor project, cell-based, luminescence, HTS; Caspase-Glo 3/7 luminescence, 3 h; percent of clofoctol response, vehicle zero; caspase activation, % (concentration not given with the values); 0.066% of 330,000 active;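 active means over half of replicate activation scores above 10%, or exactly half above 10 with the replicate mean above 10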
HSV augment: enhancers of HSV replication in host cells, fold increase, host cell viability; HSV replication augmentation in cells; AID 1956, 2009; maximum fold increase; 0.005% of 220,000 active; in the data active means maximum fold increase above about 1.5; tested in PC3 cells
GC-A act: GC-A stimulated cGMP production enhancers – HEK293 GC-A cells, cGMP TR-FRET, EC30 ANP, primary screen. Atrial natriuretic peptide receptor 1 (Homo sapiens), P16066. 0% at EC30 ANP, 100% saturating ANP. AID 1671463, 2021. 0.14% of 370,000 active. activation, % at 10 µM; in the data active means activation above about 40%
Target sequence (P16066 whole entry, looked up): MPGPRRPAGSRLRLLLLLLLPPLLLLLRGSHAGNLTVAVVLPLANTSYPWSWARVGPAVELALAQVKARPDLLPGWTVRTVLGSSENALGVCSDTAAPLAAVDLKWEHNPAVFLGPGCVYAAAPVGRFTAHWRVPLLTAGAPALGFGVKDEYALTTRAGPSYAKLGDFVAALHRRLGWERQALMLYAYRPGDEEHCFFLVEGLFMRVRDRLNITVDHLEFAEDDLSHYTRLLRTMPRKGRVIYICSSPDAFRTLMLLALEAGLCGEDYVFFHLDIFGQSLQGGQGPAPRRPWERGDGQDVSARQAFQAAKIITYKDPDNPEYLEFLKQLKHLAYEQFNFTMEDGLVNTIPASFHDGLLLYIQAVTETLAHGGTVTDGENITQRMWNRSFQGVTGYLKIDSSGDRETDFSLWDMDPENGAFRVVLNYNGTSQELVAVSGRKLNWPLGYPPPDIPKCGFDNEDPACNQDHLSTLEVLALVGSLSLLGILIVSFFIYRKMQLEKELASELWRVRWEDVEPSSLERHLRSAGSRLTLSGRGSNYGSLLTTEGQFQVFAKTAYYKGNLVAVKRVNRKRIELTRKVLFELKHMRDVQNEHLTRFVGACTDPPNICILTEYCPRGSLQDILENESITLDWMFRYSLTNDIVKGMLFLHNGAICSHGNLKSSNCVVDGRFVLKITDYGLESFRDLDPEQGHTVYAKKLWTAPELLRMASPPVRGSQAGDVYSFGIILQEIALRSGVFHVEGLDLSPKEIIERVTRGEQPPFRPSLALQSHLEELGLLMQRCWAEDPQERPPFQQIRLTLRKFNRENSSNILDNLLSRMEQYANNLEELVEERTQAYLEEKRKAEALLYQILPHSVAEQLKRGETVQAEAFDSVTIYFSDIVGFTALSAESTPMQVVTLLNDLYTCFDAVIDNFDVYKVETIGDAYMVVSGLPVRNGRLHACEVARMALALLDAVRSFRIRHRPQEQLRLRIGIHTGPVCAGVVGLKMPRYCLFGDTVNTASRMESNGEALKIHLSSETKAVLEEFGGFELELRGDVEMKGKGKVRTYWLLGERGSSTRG
Efflux pump mplx: inhibitors of Candida efflux pumps in yeast, primary screen, S. cerevisiae, Nile Red, multiplex; S. cerevisiae Candida pump triplex; inhibition, % at 10 µM; 0.44% of 330,000 active; AID 485275, 2010;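 active means plate passing quality check with inhibition over a set limit, or well fluorescence over plate mean plus 4 SD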;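 further: Nile Red retained in pooled yeast measured as flow cytometry median fluorescence; 0% = buffer negative control and 100% = Enniatin B positive control; higher means more Nile Red kept so more efflux inhibition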
Active calls of the source: *.

For Cc1cccc(/C=C/C(=O)c2ccc([N+](=O)[O-])o2)c1 the results were GC-B act -14, H9c2 TAG inh 35, A1 inh 3, GC-A act -3 and Efflux pump mplx 0.
CC(=O)Nc1cccc(NS(=O)(=O)Cc2ccc(Cl)cc2)c1 was read as GC-B act 1, A1 inh 0, HSV augment inactive, GC-A act -2 and Efflux pump mplx 0.
CCOC(=O)c1cc(-c2csc(COc3ccccc3)n2)on1 was read as GC-B act 15, H9c2 TAG inh 7, A1 inh -1, HSV augment inactive, GC-A act 67* and Efflux pump mplx 0.
For O=C(O)c1cc(-c2ccc(/C=c3\sc4nc5ccc(Br)cc5n4c3=O)o2)ccc1Cl the results were A1 inh 0 and Efflux pump mplx 1.6*.
`CCCCS(=O)(=O)/C=C\C=C/S(=O)(=O)CCCC` gave H9c2 TAG inh 88*, A1 inh 3 and Efflux pump mplx 0.
Screening COc1ccc(Cn2c(SCc3cc(C)ccc3C)nc3cc(OC)c(OC)cc3c2=N)cc1 returned GC-B act 18, H9c2 TAG inh 112*, A1 inh 1, HSV augment inactive, GC-A act 4 and Efflux pump mplx 0.
Screening C#CCNC(=O)C[C@H]1C[C@@]2(C(=O)OC)C(=C[C@H](C(C)(C)C)O[C@@H]2C)N(Cc2ccc(Cl)cc2Cl)C1=O returned GC-B act -22 and GC-A act -24.
For Cc1ccc(S(=O)(=O)c2nnn3c2nc(Nc2cccc(C)c2)c2ccccc23)cc1 the results were GC-B act 50*, A1 inh inconclusive, HSV augment inactive, GC-A act 49* and Efflux pump mplx 0.
CN(C)CCOC1(Cc2ccc(F)cc2)CCC(C(C)(C)C)CC1 (centres undefined) was read as GC-B act -15, H9c2 TAG inh 30 and GC-A act -28.
O=C(Nc1ccc(-c2nc3ncccc3o2)cc1)c1ccc(Br)o1 was read as GC-B act 3, H9c2 TAG inh 69*, A1 inh -1, HSV augment inactive, GC-A act 0 and Efflux pump mplx 0.
Screening COC(=O)C[C@@H]1CC[C@H]2[C@@H](COc3ccc(NC(=O)Nc4ccccc4Cl)cc3C(=O)N2C)O1 returned GC-B act -1 and GC-A act 6.
Screening CC1=NNC(=O)/C1=C\c1cn(-c2ccccc2)nc1-c1cccs1 returned GC-B act -10, A1 inh 16*, HSV augment inactive, GC-A act -9 and Efflux pump mplx 0.
`CNC(=O)NC(=O)CSc1nc(-c2cccs2)c(C#N)c(=O)[nH]1` gave GC-B act 23, H9c2 TAG inh -1, HSV augment inactive and GC-A act 45*.
For CCOC(=O)CCCNC(=O)OCCCN1CCC2(CCC(c3ccccc3)CC2)C1=O (centres undefined) the results were GC-B act 8 and GC-A act -2.
CCN1CCN(Cc2ccc(NC(=O)c3ccc(C)c(NC(=O)c4c[nH]c5cc(C(F)(F)F)ccc5c4=O)c3)cc2C(F)(F)F)CC1 was read as GC-B act -5, H9c2 TAG inh 139*, A1 inh -1, HSV augment inactive and GC-A act 4.
Screening COc1ccc(C(C(=O)NC(C)(C)C)n2c(-c3ccc(=O)[nH]c3)nc3ccccc32)cc1 (centres undefined) returned GC-B act 45* and GC-A act 45*.
For C[C@@]12C(=O)Nc3cc(Cl)ccc3C(=O)N1[C@H]1c3ccccc3OC[C@@H]1[C@@H]2c1ccccc1 the results were H9c2 TAG inh 3, A1 inh 0 and Efflux pump mplx 0.
Screening Cc1ccc(C(=O)NNc2ncnc3c2cnn3C)cc1 returned GC-B act -1, H9c2 TAG inh -3, A1 inh -1, HSV augment inactive, GC-A act 3 and Efflux pump mplx 0.
Screening Cc1ccc2nc(-c3ccncc3)c(Nc3ccccc3)n2c1 returned GC-B act -9, A1 inh 0, HSV augment inactive, GC-A act -14 and Efflux pump mplx 0.
CC(C)C[C@H]1COc2cc(Br)ccc2S(=O)(=O)N1Cc1cn(Cc2ccc(Cl)cc2)nn1 was read as GC-B act 0 and GC-A act 1.
Screening O=C1/C(=C/C=C/c2ccco2)SC(=S)N1NS(=O)(=O)c1ccccc1 returned GC-B act 2, H9c2 TAG inh 12, A1 inh 1, HSV augment inactive, GC-A act -11 and Efflux pump mplx 1.5*.
For CCOC(=O)N1CCN(C(=O)CSc2ccc(C(F)(F)F)cc2[N+](=O)[O-])CC1 the results were GC-B act 1, A1 inh 0, GC-A act 4 and Efflux pump mplx 0.
`COc1ccc(C2C(O)C(c3c[nH]c4ccccc34)=NN2C(=O)CCl)cc1` (centres undefined) gave GC-B act 1, A1 inh 8.0*, GC-A act 1 and Efflux pump mplx 0.
For N#CC1=C(N)Oc2cc(O)ccc2C1c1ccccc1 (centres undefined) the results were GC-B act 0, A1 inh -1, HSV augment inactive, GC-A act 57* and Efflux pump mplx 0.
O=C(CNC(=O)C1COc2ccccc2O1)N/N=C/c1ccc(O)cc1O (centres undefined) was read as GC-B act -1, H9c2 TAG inh -5, A1 inh 0, HSV augment inactive, GC-A act -4 and Efflux pump mplx 0.
For FC(F)(F)c1ccccc1Cn1ccc2ccc(-c3ccc4ccn(Cc5ccccc5C(F)(F)F)c4c3)cc21 the results were GC-B act -19 and GC-A act -12.
For CCOCCCNC(=O)/C(C#N)=C/c1ccc(Cl)c([N+](=O)[O-])c1 the results were GC-B act 5, H9c2 TAG inh 5, A1 inh 0, HSV augment inactive, GC-A act 55* and Efflux pump mplx 0.
`C=CCN(CC#Cc1cccnc1)Cc1ccc(OC)cc1OC` gave GC-B act -8 and GC-A act -9.
For CC(C)N(C(=O)CO/N=C/c1cccc([N+](=O)[O-])c1)C(C)C the results were GC-B act -5, H9c2 TAG inh 8, A1 inh 0, HSV augment inactive, GC-A act -2 and Efflux pump mplx 0.
`CCSc1nnc(-c2ccco2)n1C` gave GC-B act 2 and GC-A act 7.
O=C1Nc2ccccc2/C1=C/c1cccnc1 was read as GC-B act -8, H9c2 TAG inh 10, A1 inh 0, HSV augment inactive, GC-A act -3 and Efflux pump mplx 0.

Screening data: PubChem, several laboratories
